Many of the other results were omitted from the sample, so hits are more common in it than they were.
LDHA block = qHTS assay for inhibitors of human lactate dehydrogenase. L-lactate dehydrogenase A chain (Homo sapiens), P00338. purified LDHA, NADH/diaphorase-resazurin fluorescence; hits give low values. activity change, % (values are at about 110 or 230 µM). 0.15% of 480,000 active; in the data active means activity change below about -30%; inconclusive means mostly about -25% to -30%
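Human LDH5 at 2 nM final in Tris HCl pH 7.4 with 0.06 mM NADH and 0.2 mM pyruvate, reacted 5 minutes at room temperature. Remaining NADH coupled via diaphorase/resazurin; resorufin fluorescence read at 0 and 20 minutes, normalized to enzyme-free and DMSO wells.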
S-ASM inh = Inhibitors of Secretory Acid Sphingomyelinase (S-ASM): qHTS | 0.006% of 340,000 active | Potency, µM (highest dose often 57.5 µM), most hits filed as inhibitors | placental ASM, HMU-PC fluorogenic substrate, 60 min | Sphingomyelin phosphodiesterase (Homo sapiens), P17405
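Human placenta-derived ASM enzyme was preincubated with compound for 10 minutes at room temperature, then given fluorogenic substrate HMU-PC0 (9 uM final) for 60 minutes at 37 °C; a pH 10 stop preceded fluorescence reading at Ex 386/Em 447 nm.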
ClpP mod = qHTS Assay for Activators of ClpP; purified B. subtilis ClpP, FRET peptide cleavage, 20 min; Potency, µM (titrated, usually from 57.5 µM); 1.9% of 340,000 active; AID 651965, 2013; active means well fitted falling curve with a large enough effect; inconclusive means small, poorly fitted or top-dose-only effect; inactive means no such curve, though single readings can be large or run the other way; further: the source files actives as falling curves though it sought activators and does not explain the sign; nearly all actives have a fitted effect of over 65% in size
Target sequence (P80244 whole entry, looked up): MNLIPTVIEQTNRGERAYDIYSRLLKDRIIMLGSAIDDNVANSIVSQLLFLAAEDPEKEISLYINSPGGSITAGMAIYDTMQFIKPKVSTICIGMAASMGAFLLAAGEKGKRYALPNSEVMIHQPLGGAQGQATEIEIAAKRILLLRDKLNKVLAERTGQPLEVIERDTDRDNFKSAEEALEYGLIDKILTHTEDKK
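FRET quenching reversal measured ClpP activation: 10 microg/mL B. subtilis ClpP at pH 8 with the FRET-FV decapeptide, read at 430 nm after 320 nm excitation. The 20-min minus 0-min signal was scaled between DMSO/no-enzyme wells and ADEP (5.8 microM final).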
RGS4 inhibitor = Inhibitors of Regulator of G Protein Signaling (RGS) 4: qHTS; Regulator of G-protein signaling 4 (Homo sapiens), P49798; Potency, µM (top dose mostly 114 µM), most hits filed as inhibitors; Transcreener GDP fluorescence polarization, RGS4-accelerated GTP hydrolysis; 0.039% of 390,000 active; further: nearly all actives have a fitted effect of over 75% in size
Target sequence (P49798 whole entry, looked up): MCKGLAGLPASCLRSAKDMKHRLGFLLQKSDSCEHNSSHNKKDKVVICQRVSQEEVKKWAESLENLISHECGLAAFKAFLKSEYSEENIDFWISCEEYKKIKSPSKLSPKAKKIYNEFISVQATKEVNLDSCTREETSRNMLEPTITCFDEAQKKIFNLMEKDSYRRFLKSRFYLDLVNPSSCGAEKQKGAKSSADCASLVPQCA
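MLSMR compounds (23 nl, pin-transferred) preincubated 10 min at room temperature with a 500nM (2x) first reagent, then RGS4 at 900nM (2x) plus Transcreener GDP mix added; fluorescence polarization (620/688 nm) read before and after 90 min at 30 °C.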
Mito fusion yeast = qHTS Assay for Small Molecule Inhibitors of Mitochondrial Division or Activators of Mitochondrial Fusion; S. cerevisiae fusion-defective mutant growth rescue, CellTiterGlo 48 h; AID 485298, 2010; Potency, µM (doses to about 46.1 µM), usual class: activators; 0.23% of 320,000 active; further: nearly all actives have a fitted effect of over 45% in size
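Yeast fusion mutant, YPEG (non-fermentable carbon), compound, 48 h at 37C non-permissive; CellTiterGlo added, 10 min RT, luminescence read. Rescued growth = division inhibition.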
IDH1 R132H inh = qHTS for Inhibitors of mutant isocitrate dehydrogenase 1 (IDH1): qHTS | Isocitrate dehydrogenase [NADP] cytoplasmic (Homo sapiens), O75874 | IDH1-R132H enzyme, NADPH consumption, diaphorase/resazurin fluorescence | Potency, µM (doses to about 76.6 µM), most hits filed as inhibitors | 0.093% of 390,000 active | AID 602179, 2012; further: nearly all actives have a fitted effect of over 65% in size
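IDH1-R132H (0.5 ug/mL dispensed) in pH 7.5 Tris buffer was preincubated 30 min with compound, then given a substrate mix of 0.016 mM NADPH and 2 mM alpha-KG for 80 min at room temperature; remaining NADPH was read by diaphorase/resazurin fluorescence.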
Each line names hits and unclear results; the compound was inactive in the other large screens. Unless noted, the call rests on the fitted dose curve; in most records, active means well fitted curve in the direction sought with a large enough effect; inconclusive means small, poorly fitted or top-dose-only effect, or another doubt; inactive means no such curve, though single readings can be large; an effect the other way counts as inactive or inconclusive.

CC1CCCCN1c1cc2c(cc1F)c(=O)c(S(=O)(=O)c1ccccc1)cn2Cc1ccccc1 (stereo not drawn)	ClpP mod 16µM (no result: S-ASM inh, Mito fusion yeast)
CCOC(=O)c1sc(Nc2nc3cc4c(cc3s2)OCO4)cc1C	ClpP mod 28.2µM
COc1ccc(C(=O)N/N=C/c2ccc3cccc(OCc4ccccc4)c3n2)cc1	ClpP mod 3.16µM
CSc1ccc(-c2cc(=O)c3ccccc3o2)cc1	ClpP mod 10µM
O=C(NCc1ccccc1)c1cc2ccccc2oc1=O	none
CC(C)c1ccc(-n2ccnc(NCc3ccc(F)cc3)c2=O)cc1	none (no result: S-ASM inh, ClpP mod, RGS4 inhibitor, Mito fusion yeast, IDH1 R132H inh)
COc1cccc(CNC(=O)C(C)Oc2ccccc2)c1 (stereo not drawn)	none (no result: S-ASM inh, ClpP mod, RGS4 inhibitor, Mito fusion yeast, IDH1 R132H inh)
CC(=O)c1sc(Nc2nc3cc4c(cc3s2)OCO4)nc1C	none (no result: ClpP mod)
CCOC(=O)c1sc2nc(N3CCCC3)c3c(c2c1N)CC(C)(C)OC3	ClpP mod 32µM
COc1ccc(-c2cc3ccccc3n2CC(O)Cn2nc(C)cc2C)cc1 (stereo not drawn)	ClpP mod 22µM
CCC(C)NC(=O)c1c(N)n(/N=C/c2cccnc2)c2nc3ccccc3nc12 (stereo not drawn)	ClpP mod 25µM
Clc1ccc(N2CCN(c3ncnc4nc[nH]c34)CC2)cc1Cl	LDHA block -31 (no result: S-ASM inh, ClpP mod, RGS4 inhibitor, Mito fusion yeast, IDH1 R132H inh)
O=C(c1ccc(S(=O)(=O)N2CCCCCC2)cc1)N1CCC(CN2C(=O)c3cccc4cccc(c34)C2=O)CC1	ClpP mod 28µM
O=C(CCn1c(=O)c2sccc2n(Cc2cc(=O)n3ccccc3n2)c1=O)NCc1ccco1	ClpP mod 28.2µM
CSc1ncccc1C(=O)Nc1nc2ccc(Oc3ccccc3)cc2s1	Mito fusion yeast 13µM
Cc1nc(NC(=S)NC(=O)COc2ccccc2Cl)ccc1Br	ClpP mod 28.2µM
COP(=O)(OC)c1nc(-c2ccco2)oc1NCc1ccc(F)cc1	none (no result: S-ASM inh, ClpP mod, RGS4 inhibitor, Mito fusion yeast, IDH1 R132H inh)
O=c1c(S(=O)(=O)c2ccccc2)cn(Cc2ccccc2)c2cc(N3CCCC3)c(F)cc12	none (no result: S-ASM inh, Mito fusion yeast)
COc1ccc2nc(NC(=O)c3ccccc3C(=O)O)sc2c1	none
COCCNC(=S)N/N=C(\C)c1ccccc1OC	ClpP mod 2.8µM
Cc1cccc(N2CC(C(=O)OCC(=O)c3ccc(OC(=O)c4cccs4)cc3)CC2=O)c1C (stereo not drawn)	ClpP mod 31.6µM
O/N=C/c1ccc(OCc2ccccc2)c(Br)c1	Mito fusion yeast inconclusive
O=C(O)C1Cc2[nH]cnc2C(c2ccccc2O)N1 (stereo not drawn)	ClpP mod 28.2µM
O=C(COC(=O)c1ccc(F)c(S(=O)(=O)N2CCOCC2)c1)Nc1ccccc1OC(F)F	none (no result: S-ASM inh, ClpP mod, RGS4 inhibitor, Mito fusion yeast, IDH1 R132H inh)
O=C1c2cccc3cccc(c23)C(=O)N1CC1CCN(S(=O)(=O)c2ccc(F)cc2)CC1	ClpP mod 13µM
Cc1ccc(NC(=O)CC2C(=O)OCCN2Cc2ccccc2)cc1Cl (stereo not drawn)	none (no result: S-ASM inh, ClpP mod, RGS4 inhibitor, Mito fusion yeast, IDH1 R132H inh)
O=c1cc2c(nn1Cc1ccccc1)-c1ccccc1CC2	none (no result: ClpP mod)
COC(=O)c1ccc(C2=NOC(C)(c3sc(-c4ccc(Cl)cc4)nc3C)C2)cc1 (stereo not drawn)	ClpP mod 25µM
NC(=S)N/N=C/c1ccc2cccc(OCc3ccccc3)c2n1	none (no result: ClpP mod)
CC(=O)N1c2ccc(S(=O)(=O)NCCC(=O)N3CCCC(C)C3)cc2CC1C (stereo not drawn)	Mito fusion yeast 11µM
CN(C)S(=O)(=O)c1ccc2nc(NC(=O)c3cccnc3)sc2c1	none
COCCCNC(=O)c1ccccc1NS(=O)(=O)c1ccc(C)cc1	none
